Inconclusive results are not listed. Where a call stands in place of a potency, no number is given. The source made the active and inactive calls. The call rests on the fitted dose curve; in most records, active means well fitted cell-killing curve with a large enough effect; inconclusive means small, poorly fitted or top-dose-only effect; inactive means flat fitted curve, though single readings scatter.
Test: Quantitative highthroughput screen to assess conditional lethalithy of P12 Ichikawa cells grown in RPMI1640 with untreated serum (RPMI+s) (AID 1963881); further: nearly all actives have a fitted effect of over 35% in size
Conditions: ATP luminescence, 48 h; Potency: viability; series mostly up to 45.8 µM
Source text: Assay Provider: Jason Cantor Ph.D.
Department of Biochemistry
University of Wisconsin-Madison, Madison, WI, USA
Chemical screening studies have identified drug sensitivities across hundreds of cancer cell lines but most putative therapeutics fail to translate. Discovery and development of drug candidates in models that more accurately reflect nutrient levels in human blood is a major challenge. Here we performed high-throughput screens in conventional versus Human Plasma-Like Medium (HPLM) to identify compounds that were "missed" when screening using the artificial culture condition. Sets of conditional anticancer compounds spanned phases of clinical development and included non-oncology drugs were assessed. […] We also traced conditional phenotypes for several chemotherapeutics to availability of HPLM-specific metabolites and confirmed others for compounds whose reported targets are encoded by nonessential genes. Our findings establish generalizable strategies for exploiting conditional lethality in HPLM to reveal therapeutic candidates and mechanisms of action in cancer cells.
Described herein are the results of each viability screens against three cell lines: NOMO1 (an acute myeloid leukemia cell line); P12-Ichikawa (a T-cell acute lymphoblastic leukemia); and SEM (a B-cell ALL). Each assay was screened using 3 different cell culture media: homemade human plasma-Like medium with 10% dialyzed fetal bovine serum (HPLM+ds); RPMI1640 with 10% untreated FBS and 5mM glucose (RPMI+s); and RPMI1640 with 10% dialyzed fetal bovine serum and 5 mM glucose (RPMI+ds).
PROTOCOL TABLE (as described by Inglese J, Shamu CE and Guy RK. 2007)
SEQUENCE No. (e.g., 1, 2, 3, etc.); […] (e.g., Cells, Incubation, Reagent, etc.); VALUE and DESCRIPTION.
1; Cells; 5 uL; white, solid bottom 1536-well Greiner assay plate.
2; Compounds; 23 nL; Kalypsis pin tool (Wako USA) equipped with a 1536-well pin head to transfer to the assay plates.
3; Incubation; 48 hours; 37C incubation.
4; Reagent; 3 uL; CellTiter Glo (Promega).
5; Incubation; 5 min, room temperature
6; Detection; Luminescence, Viewlux PerkinElmer.
NOTES (numbers refer to Sequence numbers above)
1. Briefly, 5 ul of cell reagent was dispensed using a Multidrop Combi Dispenser. The NOMO1 and SEM cells were plated at 500 cells/well and the P12-Ichikawa line at 1000 cells/well.
2. After seeding the cells, 23 nL of MIPE 4.1 library compounds (in DMSO) were added to each plate using a Kalypsys 1536 Pintool dispenser. Bortezomib at final concentration of […] and DMSO were added to each plate as positive and negative controls respectively. For each screen, MIPE 4.1 compounds were added over an eleven-point concentration range […] in 3-fold dilutions.
3. Each plate was covered with a stainless steel gasketed lid to prevent evaporation and incubated for 48 hour at 37C, 95% relative humidity, and 5% CO2.
4-5. Three microliter CellTilter-GloTM luminescent substrate mix (Promega) reagent was added to the assay plate and incubated at room temperature for 5 min.
6. The luminescence signal was measured using a ViewLux (PerkinElmer) multiplate reader with a 2 second exposure time per plate. Data for each compound were normalized as percent viability such that measurements for DMSO and the empty well controls in each plate were defined as 100% and 0%, respectively.
Potency means the concentration at half of the fitted maximal effect.

SMILES | Potency
COc1cc(F)c(C(C)C)cc1-c1ccc(C(F)(F)F)cc1CN1C(=O)O[C@H](c2cc(C(F)(F)F)cc(C(F)(F)F)c2)[C@@H]1C | inactive
CC(C)[C@H](N)C(=O)OCCOCn1cnc2c(=O)[nH]c(N)nc21 | inactive
N[C@H]1CN(c2c(F)cc3c(=O)c(C(=O)O)cn(C4C[C@@H]4F)c3c2Cl)CC12CC2 (stereo not given in full) | inactive
CNC1[C@H](O)C(O[C@@H]2C(O)C(O[C@H]3O[C@H]([C@@H](C)NC)CC[C@H]3N)[C@@H](N)C[C@H]2N)OC[C@]1(C)O (stereo not given in full) | inactive
CCC[C@@H]1C[C@@H](C(=O)N[C@@H]([C@H]2O[C@H](SC)[C@H](O)[C@@H](O)[C@H]2O)[C@@H](C)O)N(C)C1 | inactive
O=C(O)[C@H](Cc1c[nH]c2ccccc12)N1C(=O)c2ccccc2C1=O | inactive
O=P(O)(O)C(O)(Cc1cccnc1)P(=O)(O)O | inactive
CC(C)OC(=O)[C@H](C)N[P@](=O)(OC[C@H]1O[C@@H](n2ccc(=O)[nH]c2=O)[C@](C)(F)[C@H]1O)Oc1ccccc1 | 6.62 µM (active)
CC(C)C[C@H](NC(=O)c1cc2ccccc2s1)C(=O)N1CCN(C(=O)[C@H](CO)NS(=O)(=O)c2ccc(Cl)cc2Cl)CC1 | inactive
O=C(Cc1ccc(-c2ccc(OCCN3CCOCC3)cc2)cn1)NCc1ccccc1 | 0.0372 µM (active)
Cc1onc(-c2ccccc2Cl)c1C(=O)N[C@@H]1C(=O)N2[C@@H]1SC(C)(C)[C@@H]2C(=O)O | inactive
CNC(=O)CN1CCC(Oc2cc3c(Nc4cccc(Cl)c4F)ncnc3cc2OC)CC1 | 2.09 µM (active)
Oc1ccc(-c2nc(-c3ccc(F)cc3)c(-c3ccncc3)[nH]2)cc1 | 16.6 µM (active)
CN(C)CCc1c[nH]c2ccc(Cn3cncn3)cc12 | 1.18 µM (active)
NCCCCCC(=O)O | inactive
C=C(C)[C@@H]1CC[C@]2(C(=O)O)CC[C@]3(C)[C@H](CC[C@@H]4[C@@]5(C)CC[C@H](O)C(C)(C)[C@@H]5CC[C@]43C)[C@@H]12 | inactive
CN1c2cc(O)c(N=NC(N)=O)cc2CC1S(=O)(=O)O (stereo not given) | inactive
CCCCCN=C(N)NN=Cc1c[nH]c2ccc(OC)cc12 | 13.2 µM (active)
C[C@H](NCc1ccc2c(c1)nc(NC(=O)c1ccc(-c3cn[nH]c3)s1)n2CCc1ccccc1)C(C)(C)C | 9.35 µM (active)
COC(=O)[C@@H]1CC2=CC(=O)CC[C@]2(C)[C@@]23O[C@@H]2C[C@@]2(C)[C@H](CC[C@@]24CCC(=O)O4)[C@@H]13 | inactive

SMILES | Potency
Nc1ccn([C@@H]2O[C@H](CO)[C@@H](O)[C@H]2O)c(=O)n1 | inactive
NC(=O)OCC(COC(N)=O)c1ccccc1 | inactive
O=C(O)Cn1nnc(-c2cc(N3CCC(Oc4cc(F)ccc4Br)CC3)no2)n1 | 9.35 µM (active)
CNC(=O)c1ccccc1Nc1nc(Nc2ccc(N3CCOCC3)cc2OC)ncc1Cl | 6.62 µM (active)
CC1Cc2ccccc2N1NC(=O)c1ccc(Cl)c(S(N)(=O)=O)c1 (stereo not given) | inactive
CN1CCN2c3ncccc3Cc3ccccc3C2C1 (stereo not given) | inactive
O=C(O)C(O)Cc1ccc(O)c(O)c1 (stereo not given) | inactive
O=C(O)COCCN1CCN(C(c2ccccc2)c2ccc(Cl)cc2)CC1 (stereo not given) | inactive
COc1cc2nc(N3CCN(C(=O)C4CCCO4)CC3)nc(N)c2cc1OC (stereo not given) | inactive
CC[C@]1(O)C[C@H]2CN(CCc3c([nH]c4ccccc34)[C@@](C(=O)OC)(c3cc4c(cc3OC)N(C=O)[C@H]3[C@@](O)(C(=O)OC)[C@H](OC(C)=O)[C@]5(CC)C=CCN6CC[C@]43[C@@H]65)C2)C1 | 0.0264 µM (active)
Cc1cnc(-c2cc(N3CCN(C(=O)CCS(C)(=O)=O)CC3)ncc2Cl)c(C)c1 | inactive
Oc1cc2c(cc1O)C1c3ccc(O)c(O)c3OCC1(O)C2 (stereo not given) | inactive
NC[C@H]1O[C@H](O[C@@H]2[C@@H](O)[C@@H](O[C@H]3O[C@H](CO)[C@@H](O)[C@H](N)[C@@H]3O)[C@H](N)C[C@@H]2N)[C@H](O)[C@@H](O)[C@H]1O | inactive
CCCC(CCC)C(=O)O | inactive
Nc1ccn(C2CO[C@H](CO)O2)c(=O)n1 (stereo not given in full) | inactive
c1ccc(-c2nn3c(c2-c2ccnc4cc(OCCN5CCOCC5)ccc24)CCC3)nc1 | inactive
O=C(Nc1cc(Cl)cc2c1[nH]c1cnccc12)c1cccnc1 | inactive
COc1cc(O)c2c(c1)C1OC1C[C@H](O)[C@H](O)C(=O)C=CC[C@H](C)OC2=O (stereo not given in full) | 18.7 µM (active)
O=C1NC(O)CCN1[C@@H]1O[C@H](CO)[C@H](O)[C@H]1O (stereo not given in full) | inactive
Cc1ccnc(NS(=O)(=O)c2ccc(NC(=O)Nc3ccc(S(=O)(=O)Nc4nccc(C)n4)cc3)cc2)n1 | 0.469 µM (active)

From PubChem BioAssay (NCATS)
